Screens as filed in PubChem.
AmpC detergent – qHTS Inhibitors of AmpC Beta-Lactamase (assay with detergent). hit rate 0.041% among 370,000. AmpC hydrolysis of nitrocefin, absorbance 480 nm, 0.01% Triton. P00811. Potency, µM (titrated, usually from 114 µM), inactives show top-dose activity change, negative = inhibition, most hits filed as inhibitors;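 note: 0% = no-compound wells and -100% = no-enzyme wells; nearly all actives have a fitted effect of over 25% in size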
Target sequence (P00811 whole entry, looked up): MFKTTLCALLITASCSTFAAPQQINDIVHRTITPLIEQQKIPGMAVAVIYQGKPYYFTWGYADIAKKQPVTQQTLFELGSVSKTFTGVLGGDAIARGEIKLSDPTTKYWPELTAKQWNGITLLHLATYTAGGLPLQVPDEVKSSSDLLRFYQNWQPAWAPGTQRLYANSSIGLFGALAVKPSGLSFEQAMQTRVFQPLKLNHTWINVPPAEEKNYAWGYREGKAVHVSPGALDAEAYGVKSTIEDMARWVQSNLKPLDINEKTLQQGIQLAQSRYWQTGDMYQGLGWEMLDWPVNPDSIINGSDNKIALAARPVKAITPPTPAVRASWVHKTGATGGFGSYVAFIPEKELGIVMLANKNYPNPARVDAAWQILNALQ
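AmpC (5.3 nM in the dispensed reagent) in 20 mM phosphate pH 7.0 with 0.01% (detergent screen) or 0.0001% Triton X-100 was preincubated with compounds for 15 min at room temperature. Nitrocefin was then added from an 800 uM solution, and hydrolysis was followed at 480 nm.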
AmpC no deterg – qHTS Inhibitors of AmpC Beta-Lactamase (assay without detergent). AmpC nitrocefin hydrolysis, absorbance 480 nm, 0.0001% Triton. Potency, µM (highest dose often 57.1 µM), without a hit: at the highest dose activity change, negative = inhibition, actives largely listed as inhibitors. hit rate 0.52% among 330,000;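 note: plate controls were no compound for no effect and no enzyme for full effect; nearly all actives have a fitted effect of over 20% in size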
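20 mM phosphate pH 7.0 + 0.01% (detergent screen) or 0.0001% Triton X-100; 5.3 nM AmpC reagent; cpd preinc 15 min RT; nitrocefin (800 uM stock) to start; A480 q20 s × 4 min; Activity was normalised to no-enzyme and no-compound control wells.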
VACV Venus inh – qHTS for Stage-Specific Inhibitors of Vaccinia Orthopoxvirus: Venus Reporter Primary qHTS | AID 720580, 2013 | hit rate 0.46% among 330,000 | Vaccinia virus Venus reporter expression, fluorescence | Potency, µM (titrated, usually from 36.5 µM), for inactives: at the top dose activity change, negative = inhibition, most hits filed as inhibitors; calls by dose curve; tested in A549 cells; note: nearly all actives have a fitted effect of over 30% in size
VACV mCherry inh – qHTS for Stage-Specific Inhibitors of Vaccinia Orthopoxvirus: mCherry Reporter Primary qHTS; Vaccinia virus mCherry reporter infection, fluorescence; Potency, µM (top dose mostly 36.5 µM), for the others: top-dose activity change, negative = inhibition, actives largely listed as inhibitors; hit rate 0.63% among 310,000; AID 720579, 2013; calls by dose curve; tested in A549 cells; note: nearly all actives have a fitted effect of over 35% in size
The depositor's hits bear a star; i = inactive; ? = inconclusive; . = no result given; ! = not confirmed by another sample. This is a sample that favours compounds with a hit; in the whole collection about 1.1% have one here. Unless noted, calls come from the whole dose curve; as a rule, active = well fitted curve in the direction sought with a large enough effect; inconclusive = small, poorly fitted or top-dose-only effect, or another doubt; inactive = no such curve, though single readings can be large; an effect the other way counts as inactive or inconclusive. Unless noted, % is set by controls: 0 for no effect and ±100 for the full control effect; potency is the fitted concentration of half-maximal effect.

SMILES	AmpC detergent	AmpC no deterg	VACV Venus inh	VACV mCherry inh
Cc1cc(C)c2nc(NC(=O)c3ccc(S(=O)(=O)N4CCC(C)CC4)cc3)sc2c1	16%	.	-6%	-3%
O=C1NC(=S)N(Cc2ccco2)C(=O)/C1=C\c1cccs1	45µM*	-60%	.	.
O=C(Cn1nc(C(=O)O)c2ccccc2c1=O)Nc1ccc(Br)cc1	6%	-18%	-6%	-12%
Cc1nc(C)n(CC(=O)N2CCOc3ccc(CN4CCN(C)C[C@@H]4c4ccccc4)cc3C2)n1	.	.	-10%	-4%
O=C(O)c1ccc(/C=N/NC(=O)c2ccc(CN3c4cccc5cccc(c45)S3(=O)=O)cc2)cc1	-13%	28µM*	.	.
COc1cccc(C2c3[nH]c4ccccc4c3CCN2Cc2cccn2-c2ncccn2)c1 (stereo unspecified)	6%	24%	.	.
O=C(NCCCO)/C(=C/c1ccc(-c2cccc([N+](=O)[O-])c2)o1)NC(=O)c1ccccc1	-3%	50%	1%	10%
COc1ccc(-c2[nH]c(-c3cccc(OC)c3)nc2SCC(=O)NCc2ccco2)cc1	-15%	10µM*	-25%	?
CCC1(C2CCN(C(=O)c3ccc4ccccc4c3)CC2)NC(=O)N(CCc2scnc2C)C1=O (stereo unspecified)	.	.	-3%	-10%
O=C(c1ccc2c(c1)OCO2)N(Cc1cc2ccc(F)cc2nc1N1CCC(O)CC1)CC1CCCO1 (stereo unspecified)	.	.	38%	12%
Cc1cccc(CNC(=O)c2cnn(-c3nccc(-c4cccs4)n3)c2C(C)C)n1	.	.	-13%	-23%
O=C(NCC1CCCCN1)c1cc(OCC(F)(F)F)ccc1OCC(F)(F)F (stereo unspecified)	-13%	-4%	10µM*!	35µM*!
O=C(NCc1ccco1)c1nc2c(nnn2Cc2ccccc2Cl)c(=O)[nH]1	-1%	-27%	11µM*	13µM*
Cc1cc(C)n(Cc2ccc(Cl)cc2Cl)c(=O)c1S(=O)(=O)c1ccccc1	4%	0.16µM*	-2%	.
Cc1ccc(CNc2ncnc3sc(C(=O)N4CCC[C@H]4C(N)=O)c(C)c23)o1	.	.	-2%	-8%
O=C(/C=C\c1cn(-c2ccccc2)nc1-c1ccccc1)Nc1nccs1	-14%	11µM*	?	?
CN(C)c1ccc(/C=C/c2ccnc3ccc(O)cc23)cc1	.	.	5%	-18%
Cc1cc(C)cc(NC(=O)C(OC(=O)c2ccc(NC(=O)CC#N)cc2)c2ccccc2)c1 (stereo unspecified)	-10%	11µM*	5%	-1%
COc1ccccc1CN1CCOc2ccc(C(C)(O)COc3ccccc3)cc2C1 (stereo unspecified)	.	.	-10%	-15%
Cc1cc(N2CCN(C)CC2)nc2ccc(NC(=O)c3ccc(C(C)(C)C)cc3)cc12	13%	.	14µM*	?
CCOc1cc2c3c(c1)C1(Nc4ccccc4S1)C(=O)N3C(C)(C)CC2C (stereo unspecified)	-5%	-25%	?	?
Cc1cccc(C(=O)N2CCOc3ccc(CN(C)Cc4cc(C5CC5)n[nH]4)cc3C2)n1	.	.	-9%	-6%
Cc1ccc(-c2nnc(N3CCC(C)CC3)c3ccccc23)cc1C	1%	-17%	13µM*	28µM*
CCOc1ccc(OCC)c(NC(=O)Nc2ccc3c(c2)N(C)C(=O)CS3)c1	?	1.1µM*	-22%	4%
CCOc1ccc(N2Nc3n[nH]c(N)c3N2)cc1	-10%	-45%	?	2µM*
